Reference: PubChem BioAssay (NCATS)
Several values for one entry are separate records, joined by “and”; a condition that tells them apart may be missing. Identical values can stand only once. Records with an inconclusive call do not appear. Activity calls are given as the source filed them. The call rests on the fitted dose curve.

Biological target: Vitamin D3 receptor (Homo sapiens) (UniProt P11473)
Sequence (P11473 whole entry, looked up): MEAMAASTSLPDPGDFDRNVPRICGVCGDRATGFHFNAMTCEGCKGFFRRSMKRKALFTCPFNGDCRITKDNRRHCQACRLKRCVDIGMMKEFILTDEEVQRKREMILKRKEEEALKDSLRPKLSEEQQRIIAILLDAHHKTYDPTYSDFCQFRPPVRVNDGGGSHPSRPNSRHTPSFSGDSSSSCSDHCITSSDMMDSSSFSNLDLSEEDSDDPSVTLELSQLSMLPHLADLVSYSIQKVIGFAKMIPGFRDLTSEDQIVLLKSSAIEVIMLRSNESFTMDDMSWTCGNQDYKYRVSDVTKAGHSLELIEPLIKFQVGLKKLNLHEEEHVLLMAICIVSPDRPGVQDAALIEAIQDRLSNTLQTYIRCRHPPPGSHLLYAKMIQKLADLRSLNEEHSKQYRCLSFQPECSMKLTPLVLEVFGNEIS
Test: qHTS assay for small molecule agonists of vitamin D receptor signaling (AID 588543);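 further: 0% = DMSO basal and 100% = reference agonist control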
Details: HEK293T VDR-UAS-bla, beta-lactamase ratio, 16 h; series mostly up to 76.8 µM
Outline: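 β-lactamase reporter, VDR-UAS-bla HEK293T, agonist mode. Cells plated 5 h at 37 °C, compound titration 16 h at 37 °C, CCF4 dye 2 h RT, ratio 460/530 nm. Hill fit → EC50, efficacy vs 50 nM 1α,25-(OH)2D3.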
With `CCCCOC(=O)CC(CC(=O)OCCCC)(OC(C)=O)C(=O)OCCCC` the outcome was “inactive”.
For `COc1cc([C@H]2Oc3cc([C@H]4Oc5cc(O)cc(O)c5C(=O)[C@@H]4O)ccc3O[C@@H]2CO)ccc1O`, the outcome was “inactive”.
For `CCCCCCCCCCCCCCCCO`, the outcome was “inactive”.
In the case of `C#C[C@]1(O)CC[C@H]2[C@@H]3CCC4=Cc5oncc5C[C@]4(C)[C@H]3CC[C@@]21C`, the outcome is reported as “inactive”.
For `CCOc1ccc(NC(C)=O)cc1`, the outcome was “inactive”.
In the case of `CCCCCCCC/C=C\CCCCCCCCN`, the outcome is reported as “inactive”.
With `C=C[C@@]1(C)CC(=O)[C@]2(O)[C@@]3(C)[C@@H](O)CCC(C)(C)[C@@H]3[C@H](O)[C@H](OC(C)=O)[C@@]2(C)O1` the outcome was “inactive”.
With `CCOc1ccccc1C(N)=O` the outcome was “inactive”.
In the case of `O=C(O)c1ccc(S(=O)(=O)N(Cl)Cl)cc1`, the outcome is reported as “inactive”.
In the case of `COc1ccc(C(Cl)=C(c2ccc(OC)cc2)c2ccc(OC)cc2)cc1`, the outcome is reported as “inactive”.
For `NCCNc1cccc2ccccc12`, the outcome was “inactive”.
With `CCCCCCCCCCCCCC(=O)OC(C)C` the outcome was “inactive”.
In the case of `CC1(C)OC[C@@H]2O[C@@]3(C(=O)O)OC(C)(C)O[C@H]3[C@@H]2O1`, the outcome is reported as “inactive”.
In the case of `CCCN(CCC)S(=O)(=O)c1ccc(C(=O)O)cc1`, the outcome is reported as “inactive”.
With `CCCCCCCCCCCCCCCC(=O)O` the outcome was “inactive”.
For `CC(C)(C)CC(C)(C)c1ccc(O)c(-n2nc3ccccc3n2)c1`, the outcome was “inactive”.
For `NC(=O)c1ccccc1O`, the outcome was “inactive”.
With `CCCCC(CC)COC(=O)c1ccc(N(C)C)cc1` (stereo unspecified) the outcome was “inactive”.
In the case of `Oc1ccc(Cl)cc1Cc1cc(Cl)ccc1O`, the outcome is reported as “inactive”.
With `CCCCCCCCOc1ccc(C(=O)c2ccccc2)c(O)c1` the outcome was “inactive”.

Tested on: not listed separately
Test: qHTS assay for small molecule agonists of retinoid X receptor alpha signaling (AID 588544)
Details: HEK293T RXRa-UAS-bla, beta-lactamase reporter, 18 h; 530 nm emission
`CCCCOC(=O)CC(CC(=O)OCCCC)(OC(C)=O)C(=O)OCCCC` gave a max response of 10.7%.
Compound `CCCCCCCCCCCCCCCCO` has a max response of 2.95%.
`C#C[C@]1(O)CC[C@H]2[C@@H]3CCC4=Cc5oncc5C[C@]4(C)[C@H]3CC[C@@]21C` showed a max response of 27%.
In the case of `C/C=C/c1ccc(O)c(OC)c1`, the max response is reported as -13.6% and -6.37%.
In the case of `CCOc1ccc(NC(C)=O)cc1`, the max response is reported as 2.99% and -14.4%.
`CCCCCCCC/C=C\CCCCCCCCN` gave a max response of -3%.
`OC[C@H]1O[C@@H]2O[C@H]3[C@H](O)[C@@H](O)[C@@H](O[C@H]4[C@H](O)[C@@H](O)[C@@H](O[C@H]5[C@H](O)[C@@H](O)[C@@H](O[C@H]6[C@H](O)[C@@H](O)[C@@H](O[C@H]7[C@H](O)[C@@H](O)[C@@H](O[C@H]8[C@H](O)[C@@H](O)[C@@H](O[C@H]1[C@H](O)[C@H]2O)O[C@@H]8CO)O[C@@H]7CO)O[C@@H]6CO)O[C@@H]5CO)O[C@@H]4CO)O[C@@H]3CO` gave a max response of 2.91%.
Compound `CCOc1ccccc1C(N)=O` has a max response of -15.7%.
`O=C(O)c1ccc(S(=O)(=O)N(Cl)Cl)cc1` gave a max response of -8.23%.
With `COc1ccc(C(Cl)=C(c2ccc(OC)cc2)c2ccc(OC)cc2)cc1` the max response was -9.29%.
`NCCNc1cccc2ccccc12` gave a max response of 15.9%.
`CN(C)C(=O)Nc1ccc(Cl)c(Cl)c1` gave a max response of -0.181%.
In the case of `CCCCCCCCCCCCCC(=O)OC(C)C`, the max response is reported as -13.5%.
Compound `CC1(C)OC[C@@H]2O[C@@]3(C(=O)O)OC(C)(C)O[C@H]3[C@@H]2O1` has a max response of 0.747%.
For `CCCN(CCC)S(=O)(=O)c1ccc(C(=O)O)cc1`, the max response was -13.7% and -10.4%.
Compound `CCCCCCCCCCCCCCCC(=O)O` has a max response of -15.5%.
With `NC(=O)c1ccccc1O` the max response was -2.87%.
In the case of `CCCCC(CC)COC(=O)c1ccc(N(C)C)cc1` (stereo unspecified), the max response is reported as -13.5%.
For `Oc1ccc(Cl)cc1Cc1cc(Cl)ccc1O`, the max response was -27.5% and -0.357%.
Work on `CCCCCCCCOc1ccc(C(=O)c2ccccc2)c(O)c1` yielded a max response of -1.02%.

Biological target: Thyroid hormone receptor beta (Homo sapiens) (UniProt P10828)
Sequence (P10828 whole entry, looked up): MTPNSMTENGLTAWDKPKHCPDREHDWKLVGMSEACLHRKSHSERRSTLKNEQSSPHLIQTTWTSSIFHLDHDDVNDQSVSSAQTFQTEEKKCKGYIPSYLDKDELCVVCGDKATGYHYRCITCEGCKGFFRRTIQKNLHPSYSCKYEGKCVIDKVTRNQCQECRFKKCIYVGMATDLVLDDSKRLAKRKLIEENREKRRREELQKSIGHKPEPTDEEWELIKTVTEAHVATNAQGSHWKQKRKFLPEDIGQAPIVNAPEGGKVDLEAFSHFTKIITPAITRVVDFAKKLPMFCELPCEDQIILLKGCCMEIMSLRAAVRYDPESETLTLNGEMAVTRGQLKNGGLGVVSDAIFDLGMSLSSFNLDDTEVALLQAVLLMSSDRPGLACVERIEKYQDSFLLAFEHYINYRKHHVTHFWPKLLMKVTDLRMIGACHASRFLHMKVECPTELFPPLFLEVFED
Test: qHTS assay for small molecule agonists of thyroid hormone receptor beta signaling (AID 588545)
Details: TR-UAS-bla GripTite HEK 293, beta-lactamase ratio, agonist mode, 18 h, percent of T3 response, DMSO as zero; series mostly up to 76.7 µM
Outline: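 In this cell-based screen, titrated compounds act on HEK 293 cells held in medium with 2% charcoal/dextran FBS, NEAA and pyruvate for 18 hrs at 37 C. Responses are expressed relative to T3 (10 nM) as 100% and basal DMSO as 0%.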
For `CCCCOC(=O)CC(CC(=O)OCCCC)(OC(C)=O)C(=O)OCCCC`, the outcome was “inactive”.
With `CCCCCCCCCCCCCCCCO` the outcome was “inactive”.
In the case of `CCOc1ccc(NC(C)=O)cc1`, the outcome is reported as “inactive”.
With `CCCCCCCC/C=C\CCCCCCCCN` the outcome was “inactive”.
In the case of `OC[C@H]1O[C@@H]2O[C@H]3[C@H](O)[C@@H](O)[C@@H](O[C@H]4[C@H](O)[C@@H](O)[C@@H](O[C@H]5[C@H](O)[C@@H](O)[C@@H](O[C@H]6[C@H](O)[C@@H](O)[C@@H](O[C@H]7[C@H](O)[C@@H](O)[C@@H](O[C@H]8[C@H](O)[C@@H](O)[C@@H](O[C@H]1[C@H](O)[C@H]2O)O[C@@H]8CO)O[C@@H]7CO)O[C@@H]6CO)O[C@@H]5CO)O[C@@H]4CO)O[C@@H]3CO`, the outcome is reported as “inactive”.
With `C=C[C@@]1(C)CC(=O)[C@]2(O)[C@@]3(C)[C@@H](O)CCC(C)(C)[C@@H]3[C@H](O)[C@H](OC(C)=O)[C@@]2(C)O1` the outcome was “inactive”.
In the case of `COc1ccc(C(=O)c2ccccc2)c(O)c1`, the outcome is reported as “inactive”.
In the case of `O=C(O)c1ccc(S(=O)(=O)N(Cl)Cl)cc1`, the outcome is reported as “inactive”.
In the case of `COc1ccc(C(Cl)=C(c2ccc(OC)cc2)c2ccc(OC)cc2)cc1`, the outcome is reported as “inactive”.
With `NCCNc1cccc2ccccc12` the outcome was “inactive”.
For `CN(C)C(=O)Nc1ccc(Cl)c(Cl)c1`, the outcome was “inactive”.
In the case of `CCCCCCCCCCCCCC(=O)OC(C)C`, the outcome is reported as “inactive”.
With `CC1(C)OC[C@@H]2O[C@@]3(C(=O)O)OC(C)(C)O[C@H]3[C@@H]2O1` the outcome was “inactive”.
For `CCCN(CCC)S(=O)(=O)c1ccc(C(=O)O)cc1`, the outcome was “inactive”.
In the case of `CCCCCCCCCCCCCCCC(=O)O`, the outcome is reported as “inactive”.
In the case of `CC(C)(C)CC(C)(C)c1ccc(O)c(-n2nc3ccccc3n2)c1`, the outcome is reported as “inactive”.
With `NC(=O)c1ccccc1O` the outcome was “inactive”.
For `CCCCC(CC)COC(=O)c1ccc(N(C)C)cc1` (stereo unspecified), the outcome was “inactive”.
In the case of `Oc1ccc(Cl)cc1Cc1cc(Cl)ccc1O`, the outcome is reported as “inactive”.
In the case of `CC1(COc2ccc(CC3SC(=O)NC3=O)cc2)CCCCC1` (stereo unspecified), the outcome is reported as “inactive”.
In the case of `CCCCCCCCOc1ccc(C(=O)c2ccccc2)c(O)c1`, the outcome is reported as “inactive”.
